# Several values for one entry are separate records, joined by “and”; a condition that tells them apart may be missing. Equal values may be shown once. Where a name gives a salt, the structure may show the parent alone. ± gives the standard deviation of the averaged measurements.
# Tested on: iBMDM (immortalised mouse bone-marrow-derived macrophages), LPS-stimulated
# Test: mitochondrial superoxide (MitoSOX fluorescence) fold increase over unstimulated control; higher = more LPS-induced mitochondrial ROS (less inhibition)
# Settings: inhibitor concentration: 500 nM, LPS: 100 ng/ml
# Summary of the method: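 Immortalised mouse bone-marrow-derived macrophages were seeded in triplicate in black 96-well plates and moved to phenol-red-free 1% FCS/DMEM for 20 h. They were pretreated 30 min with kinase inhibitors (500 nM), loaded with 1 μM MitoSox for 10 min, then given LPS (100 ng/ml). Fluorescence (excitation/emission 510/580 nm, ClarioStar plate reader) was read every 60 min for 4 h. Mitochondrial superoxide is fold induction over untreated control macrophages, averaged over three replicates.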
Compound,mitochondrial superoxide (time after LPS: 1 h),mitochondrial superoxide (time after LPS: 2 h),mitochondrial superoxide (time after LPS: 4 h)
NC(=O)c1cccc(-c2cc(Nc3ccc(OC(F)(F)F)cc3)ncn2)c1,1.14 ± 0.054,1.11 ± 0.054,1.21 ± 0.082
CCNC(=O)Nc1ccc(-c2nc3c(c(N4CCOC[C@@H]4C)n2)CCN(C2COC2)C3)cc1,1.42 ± 0.045,1.6 ± 0.039,1.68 ± 0.062
Cn1cc(-c2[nH]c3cc(NC(=O)[C@H](N)C4CCCCC4)cc4c3c2C=NNC4=O)cn1,1.15 ± 0.062,1.15 ± 0.043,1.27 ± 0.029
Cc1ccccc1CN1C2=NCCN2C(=O)C2=C1CCN(Cc1ccccc1)C2,1.16 ± 0.042,1.27 ± 0.036,1.34 ± 0.13
COc1cc(N2CCC(N3CCN(C)CC3)CC2)ccc1Nc1ncc(Cl)c(Nc2ccccc2S(=O)(=O)C(C)C)n1,1.24 ± 0.068,1.3 ± 0.019,1.47 ± 0.04
C[C@@H]1CCN(C(=O)CC#N)C[C@@H]1N(C)c1ncnc2[nH]ccc12,1.12 and 1.28,1.21 and 1.4,1.3 and 1.58
CNC(=O)Nc1ccc(-c2nc(N3CC4CCC(C3)O4)c3cnn(C4CCC5(CC4)OCCO5)c3n2)cc1,1.26 ± 0.075,1.45 ± 0.028,1.58 ± 0.024
CC[C@@H]1C(=O)N(C)c2cnc(Nc3ccc(C(=O)N[C@H]4CC[C@H](N5CCN(CC6CC6)CC5)CC4)cc3OC)nc2N1C(C)C [Volasertib (BI 6727)],1.18 ± 0.016,1.27 ± 0.026,1.37 ± 0.043
C[C@@H](Oc1cc(-n2cnc3ccc(CN4CCN(C)CC4)cc32)sc1C(N)=O)c1ccccc1C(F)(F)F,1.12 ± 0.059,1.22 ± 0.025,1.35 ± 0.048
COc1cc2ncnc(Nc3ccc(Cl)cc3F)c2cc1OC,1.12 ± 0.029,1.24 ± 0.037,1.271 ± 0.0046
O=C(Nc1cc(C(F)(F)F)cc(C(F)(F)F)c1)c1cc(Cl)ccc1O,0.988 ± 0.04,1.04 ± 0.033,1.01 ± 0.054
CC(=O)Nc1cccc(-n2c(=O)n(C3CC3)c(=O)c3c(Nc4ccc(I)cc4F)n(C)c(=O)c(C)c32)c1,1.34 ± 0.11,1.44 ± 0.066,1.62 ± 0.083
CNC(=O)c1ccc(-c2cnc3ncc(Cc4ccc5ncccc5c4)n3n2)cc1F,1.12 ± 0.033,1.36 ± 0.16,1.58 ± 0.14
C#Cc1cccc(Nc2ncnc3cc(OCCOC)c(OCCOC)cc23)c1 [Erlotinib HCl (OSI-744)],1.62 ± 0.033,1.66 ± 0.076,1.76 ± 0.048
CC(C)(C)NS(=O)(=O)c1cncc(-c2cc(F)c3nc(N)nn3c2)c1,1.09 ± 0.021,1.18 ± 0.038,1.31 ± 0.064
CC(C)n1nc(-c2cc3cc(O)ccc3[nH]2)c2c(N)ncnc21,1.03 ± 0.088,1.15 ± 0.12,1.28 ± 0.063
CCOc1cc2ncc(C#N)c(Nc3ccc(F)c(Cl)c3)c2cc1NC(=O)/C=C/CN(C)C [Pelitinib (EKB-569)],1.2 ± 0.018,1.21 ± 0.049,1.32 ± 0.032

Compound,mitochondrial superoxide (time after LPS: 1 h),mitochondrial superoxide (time after LPS: 2 h),mitochondrial superoxide (time after LPS: 4 h)
CNC(=O)c1cc(Oc2ccc(NC(=O)Nc3ccc(Cl)c(C(F)(F)F)c3)c(F)c2)ccn1 [Regorafenib (BAY 73-4506)],1.5 ± 0.04,1.68 ± 0.057,1.71 ± 0.062
Cn1c(Nc2ccc(C(F)(F)F)cc2)nc2cc(Oc3ccnc(-c4ncc(C(F)(F)F)[nH]4)c3)ccc21,1.13 ± 0.08,1.2 ± 0.097,1.33 ± 0.066
CN(C)c1ccc(-c2nc3ncc(Cl)c(N4CCN(CC(=O)Nc5nccs5)CC4)c3[nH]2)cc1,1.21 ± 0.037,1.278 ± 0.0079,1.35 ± 0.039
C=CCc1ccc(O)c(-c2ccc(O)c(CC=C)c2)c1 [Honokiol],1.24 ± 0.031,1.31 ± 0.1,1.39 ± 0.096
Oc1ccc(Nc2nc(-c3ccc(Cl)cc3)cs2)cc1,1.47 ± 0.039,1.56 ± 0.01,1.71 ± 0.11
C#Cc1cccc(Nc2ncnc3cc(OC)c(OCCCCCCC(=O)NO)cc23)c1,1.189 ± 0.011,1.2 ± 0.047,1.22 ± 0.051
CCc1nc(-c2cccc(C)c2)c(-c2ccnc(NC(=O)c3ccccc3)c2)s1,1.17 ± 0.028,1.17 ± 0.022,1.18 ± 0.04
O=C(NCCCNc1nc(Nc2cccc(NC(=O)N3CCCC3)c2)ncc1I)c1cccs1,1.14 ± 0.041,1.18 ± 0.036,1.13 ± 0.051
N#CC(=C(/N)Sc1ccccc1N)/C(C#N)=C(\N)Sc1ccccc1N,1.36 ± 0.043,1.4 ± 0.048,1.45 ± 0.047
Cn1cnc(=N)c2[nH]cnc21 [3-Methyladenine],1.25 ± 0.078,1.34 ± 0.12,1.58 ± 0.15
Nc1nc(NCCNc2ncc(-n3ccnc3)c(-c3ccc(Cl)cc3Cl)n2)ccc1[N+](=O)[O-],1.17 ± 0.042,1.23 ± 0.024,1.31 ± 0.056
CN(C[C@@H]1COCCO1)S(=O)(=O)Nc1ccc2ccc3ncc(-c4cnn(C)c4)cc3c(=O)c2c1,1.26 ± 0.029,1.51 ± 0.054,1.76 ± 0.048
O=C(NC1CCNCC1)c1n[nH]cc1NC(=O)c1c(Cl)cccc1Cl,1.13 ± 0.061,1.15 ± 0.041,1.3 ± 0.018
Oc1cc(O)cc(/C=C/c2ccc(O)c(O)c2)c1 [Piceatannol],1.13 ± 0.0055,1.15 ± 0.013,1.23 ± 0.041
Nc1ccc(-c2ccc3ncc4ccc(=O)n(-c5cccc(C(F)(F)F)c5)c4c3c2)cn1 [Torin 2],1.18 ± 0.042,1.17 ± 0.05,1.24 ± 0.1
COc1cc2ncnc(Oc3cccc(NC(=O)Nc4cc(C(C)(C)C(F)(F)F)on4)c3)c2cc1OC,1.36 ± 0.027,1.562 ± 0.0063,1.59 ± 0.025
C[C@@H](Oc1cc(-c2cnn(C3CCNCC3)c2)cnc1N)c1c(Cl)ccc(F)c1Cl,1.39 ± 0.038,1.5 ± 0.052,1.64 ± 0.079

# From the supplement of paper PMC7393113
